Data as given in PubChem BioAssay (NCI).
The panel holds about 83,000 compounds, 20% with a hit somewhere; the sample as a whole holds those more often.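 Treatment: one concentration, 48 hours, 96-well format. Scoring: percent growth, with anything below 10 considered active.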 Active and inactive are the calls of the source.

The compounds below were run on MDA-MB-468 breast (assay: NCI-60 one-dose screen, 48 h (100 = growth as untreated, 0 = no growth, -100 = all killed)). Settings: 10 µM unless noted.

**Q.** How did the growth turn out when `CN1[C@@H]2CC[C@H]1/C(=C\c1ccccc1)C1=C2[C@@H](c2ccccc2)C(C#N)=C(N)O1` was run?
**A.** 50.3% (inactive)

**Q.** For `Cc1ccc(C(=O)Nc2ccc(CNCCN3CCOCC3)c(C(F)(F)F)c2)cc1C#Cc1cnc2cccnn12`, which growth is on record?
**A.** -21% (active)

**Q.** `Cc1ccc(C(=O)Nc2ccc(CN3CCN(C)CC3)c(C(F)(F)F)c2)cc1C#Cc1cnc(N)c2ccc(C#N)cc12` was tested. Which growth did it give?
**A.** 34.9% (inactive)

**Q.** Which growth does the source give for `Nc1nnc2cc(Cl)ccc2n1` here?
**A.** 101% (inactive)

**Q.** With `CC(CCC#N)(CCC#N)C(=O)c1ccccc1` as the compound, how does the growth read?
**A.** 106% (inactive)
